About 260 (12%) of roughly 2,100 compounds were called active. Roughly 58% stayed inconclusive and do not appear here. Calls follow the shape of the dose curve; as a rule, active = well fitted cell-killing curve with a large enough effect; inconclusive = small, poorly fitted or top-dose-only effect, or effect the other way; inactive = flat fitted curve, though single readings scatter. The list shows a part of the results. Where a call stands in place of a potency, no number is given.
Test: Viability Counterscreen for Confirmatory qHTS for Inhibitors of ATXN expression; also: nearly all actives have a fitted effect of over 50% in size
Settings: HEK-293 ATXN2-luc cells viability, CellTiter-Fluor, 24 h
How it was run: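 Luminescence read-out (SteadyGlo, 5 min) followed a 30 min Gly-Phe-AFC (25 uM final) viability fluorescence read. ATXN2-luciferase reporter cells were exposed 24 h to a dilution series. Medium-only wells served as the 100% inhibition reference.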
Potency is read from the fitted curve at half-maximal effect.

| Compound | Potency |
| --- | --- |
| CN(C)CCNc1ncnc2c1sc1nc(N3CCOCC3)c3c(c12)CC(C)(C)SC3 | 22.4 µM (active) |
| O=[N+]([O-])c1ccc(O)c(/C=N/Nc2ccccn2)c1 | 10 µM (active) |
| Cc1ccsc1/C=C/C1=Cc2c(sc(NC(=O)CSc3n[nH]c(N)n3)c2C#N)C(C)(C)C1 | inactive |
| CC1CCCN(c2ncnc3c2cnn3-c2ccc(Cl)cc2)C1 (stereo not given) | inactive |
| Cc1[nH]c(=O)c(C(=O)/C=C/c2ccccc2)c2c1CCCC2 | 20 µM (active) |
| Cc1cc(C(=O)CN2C(=O)c3ccccc3S2(=O)=O)c(C)n1C(C)C | inactive |
| O=C(c1cc(COc2cccc(C(F)(F)F)c2)on1)N1CCC(c2ccncc2)CC1 | inactive |
| CCCNC(=O)c1ccc2c(=O)c(O)c(-c3ccc(C)cc3)[nH]c2c1 | inactive |
| Cc1cc(NCc2ccccn2)n2nc(C)c(-c3ccc(Cl)cc3)c2n1 | 14.1 µM (active) |
| CCN(CC)c1nc(-c2ccccn2)nc(-c2ccccc2)c1C#N | 8.91 µM (active) |
| CC(C(=O)c1ccc(-c2ccccc2)cc1)[n+]1cccc(NC(=O)c2ccccc2)c1 (stereo not given) | inactive |
| CN(C)c1ccc(C(=O)N/N=C/c2cc(Br)cc(Br)c2O)cc1 | inactive |
| Cc1ccc(NC(=O)C2CCN(S(=O)(=O)c3ccc(N4CCCC4=O)cc3)CC2)cc1Cl | inactive |
| COc1cc(C(=O)N/N=C(\c2ccccc2)c2ccccn2)cc(OC)c1OC | 2.24 µM (active) |
| CC1(C(=O)NCc2ccco2)CCN1C(=O)C1(c2ccccc2)CC1 (stereo not given) | inactive |
| CCn1c2ccccc2c2cc(/C=C(/C#N)C(N)=S)ccc21 | inactive |
| COc1ccc(CCNC(=O)c2cc3c(F)cccc3s2)cc1OC | inactive |
| COc1cc(Br)cc(/C=N/NC(=O)Cc2ccccc2)c1O | inactive |
| COc1ccc2c(c1)CC(N1CCN(C)CC1)c1cc(OC)ccc1S2 (stereo not given) | 28.2 µM (active) |
| O=c1cc(N2CCN(c3ccccc3)CC2)[nH]c(=O)n1C1CCCCC1 | inactive |
| Cc1nc(-c2cccc(NC(=O)c3cccc(S(=O)(=O)N4CCCC4)c3)c2)cs1 | 28.2 µM (active) |
| CCCCn1c(SCC(=O)Nc2cc(NC(=O)c3ccco3)ccc2C)nc2ccccc2c1=O | inactive |
| Cc1cc(NC(c2cccnc2)c2ccc3cccnc3c2O)no1 (stereo not given) | 8.91 µM (active) |
| CCCCC(=O)N(C)c1c(CC)nc2c(OCc3ccc(Cl)cc3Cl)cccn12 | inactive |

| Compound | Potency |
| --- | --- |
| COc1cccc(S(=O)(=O)NCc2ccc(C(=O)Nc3cccc(Cl)c3)cc2)c1 | 20 µM (active) |
| CCOC(=O)c1c(SCCN2CCCC2)n(-c2ccccc2)c(=S)n(-c2ccccc2)c1=O | 2.51 µM (active) |
| O=C(COc1ccc(F)cc1)N/N=C/c1cccc2cccnc12 | inactive |
| N#C/C(=C\c1ccc([N+](=O)[O-])o1)c1nc2ccccc2[nH]1 | 7.94 µM (active) |
| CCOC(=O)COc1ccc(Br)cc1/C=C/c1[nH]c(=O)[nH]c(=O)c1[N+](=O)[O-] | inactive |
| CC(C)CC(N)c1csc(Nc2ccc(C(=O)N(C)Cc3ccccc3)cn2)n1 (stereo not given) | 14.1 µM (active) |
| Cc1cc(C)c(C(O)c2ncc(-c3cccc4ccccc34)[nH]2)c(C)c1 (stereo not given) | inactive |
| CSc1sc(C(=O)NN)c2c1C1(CCC2)SCCS1 | inactive |
| OC(c1ccc(Cl)cc1)c1ncc(-c2cccc(C(F)(F)F)c2)[nH]1 (stereo not given) | inactive |
| CCN(CC)C(=O)C1=C(C)N(CCC2=CCCCC2)C(=O)C(CC(=O)NC(c2ccccc2)c2ccccc2)C1 (stereo not given) | inactive |
| CCN(CC)S(=O)(=O)c1ccc(N/N=C/c2cc(OC)ccc2O)nc1 | inactive |
| COc1ccc(C(NC(C)=O)c2cc(Cl)c3cccnc3c2O)cc1 (stereo not given) | 8.91 µM (active) |
| CCOC(=O)c1ccc(/C=C2/C=C(c3ccccc3)N(c3ccc(Cl)c(C(=O)O)c3)C2=O)cc1 | inactive |
| O=C(Nc1cccnc1)C1Cc2c(-c3ccc4c(c3)OCO4)ccnc2O1 (stereo not given) | inactive |
| S=C(Nc1ccccc1)Nc1ccc(OCc2ccc(Cl)cc2Cl)cc1 | inactive |
| Cc1ccc(/C=C2/SC(=S)N(CCCC(=O)Nc3ccc(O)cc3)C2=O)cc1 | 28.2 µM (active) |
| COc1cc(Nc2ncc3c(n2)CCN(C(=O)Nc2ccc(C(C)C)cc2)C3)cc(OC)c1OC | inactive |
| CCOC(=O)C(CC)(CC)C(=O)/C=C/c1ccc(OC)cc1 | inactive |
| COc1ccc(N2CCN(c3ccnc4cc(Cl)ccc34)CC2)cc1 | inactive |
| COC(=O)c1c(NC(=O)/C=C/C(=O)O)sc(C)c1-c1ccc(C(C)C)cc1 | 28.2 µM (active) |
| CCCCC(=O)NNC(=S)NC(=O)c1ccc(C)cc1 | inactive |
| Cc1ccnc(NC(=O)CCCc2c[nH]c3ccccc23)c1 | inactive |
| O=C1/C(=C/c2ccncc2)CCC/C1=C\c1ccncc1 | 10 µM (active) |
| O=c1[nH]c(CN2CCN(c3ncccn3)CC2)nc2c(Br)cc(Br)cc12 | inactive |

| Compound | Potency |
| --- | --- |
| NS(=O)(=O)c1ccc(N2N=C(c3ccccc3)CC2c2ccc(F)cc2)cc1 (stereo not given) | inactive |
| O=C(C1CCC(CNS(=O)(=O)c2cccs2)CC1)N1CCN(c2ccc(F)cc2)CC1 (stereo not given) | inactive |
| COC(=O)C1=C(C)N(c2ccc(Cl)c(Cl)c2)C(=O)C1 | inactive |
| Cc1nn(-c2ccccc2)c(N2CCCC2)c1/C=N/NC(=O)c1cc2ccccc2cc1O | inactive |
| O=C(Nc1cnn(C23CC4CC(CC(C4)C2)C3)c1)c1cnn2c(C(F)(F)F)cc(-c3ccco3)nc12 | 35.5 µM (active) |
| OC(c1ccccc1)(c1nc(-c2ccc3ccccc3c2)cs1)C(F)(F)F (stereo not given) | inactive |
| COc1ccc(C2CC(c3ccccc3C(F)(F)F)=NN2c2ccc(S(N)(=O)=O)cc2)cc1 (stereo not given) | inactive |
| NC(N)=N/N=C/c1ccc2cccc(OCc3ccccc3)c2n1 | 15.8 µM (active) |
| O=C(Nc1ccc(NC(=O)c2ccc(Cl)cc2Cl)cc1)c1cccs1 | inactive |
| Cc1ccc(Cl)cc1-c1ccc(C=Nc2ccc(N3CCOCC3)cc2)o1 | inactive |
| Cc1cc(/C=N/n2cnnc2)c(C)n1-c1ccc(OCc2ccc(Cl)cc2Cl)cc1 | 28.2 µM (active) |
| CCc1cc2c(=O)c(-c3cnn(-c4ccccc4)c3)coc2c(CN2CCOCC2)c1O | inactive |
| O=C(N/N=C\c1c(O)ccc2ccccc12)c1ccc(Cn2cccn2)o1 | inactive |
| CCOC(=O)C1=CCN(S(=O)(=O)c2ccc(C)cc2)C1c1cccc(Cl)c1 (stereo not given) | inactive |
| CCOc1ccc(/C=N/NC(=O)C(O)c2ccccc2)c(O)c1 (stereo not given) | inactive |
| COc1ccc2c(c1)CCCN2S(=O)(=O)c1ccc(Cl)cc1 | inactive |
| O=C(Nc1cccc2cccnc12)c1csc(COCCO)n1 | inactive |
| Cc1cc(=O)[nH]c(N=N/C(=N/Nc2ccccc2C)c2ccccc2)n1 | 12.6 µM (active) |
| COc1ccc(-c2cc(NC=O)c3ncc(-c4cccc(C(=O)NCCN(C)C)c4)n3c2)cc1 | inactive |
| O=C(/C=C/NNC(=O)c1ccccc1)c1ccc([N+](=O)[O-])cc1 | 12.6 µM (active) |
| COc1cccc(C(NC(C)=O)c2ccc3cccnc3c2O)c1 (stereo not given) | 8.91 µM (active) |
| CCc1ccc(N(CC)C(=O)c2ccc3c(Cl)c4c(nc3c2)CCC4)cc1 | inactive |
| Cc1cc(C(=O)N/N=C/c2cc(Br)ccc2OC(=O)c2ccccc2)n[nH]1 | inactive |
| CCOc1ccccc1NC(=O)N1CCC(c2nc3ccccc3[nH]2)CC1 | inactive |

| Compound | Potency |
| --- | --- |
| Cc1ccc(CN2CCC(c3nc4ccc(Cl)cc4[nH]3)CC2)cc1 | inactive |
| Cc1noc(C)c1CSCC(=O)Nc1nc(-c2ccc(F)c(F)c2)cs1 | 28.2 µM (active) |
| O=C(N/N=C\c1cc(Br)ccc1O)c1ccc(S(=O)(=O)N2CCCCC2)cc1 | inactive |
| CCC(C)n1cnc2c(c1=O)c1nc3ccccc3nc1n2-c1ccc2c(c1)OCCO2 (stereo not given) | inactive |
| CCCNC(=O)c1ccc2c(=O)c(O)c(-c3cccc(Br)c3)[nH]c2c1 | inactive |
| CN(C)CCNc1cccc2sc3ccc(O)cc3c(=O)c12 | 22.4 µM (active) |
| Nc1cc2c3c(cccc3c1)C(=O)N(CCN1CCCC1)C2=O | 22.4 µM (active) |
| O=C(Nc1ccc2c(c1)CCC2)C1CCN(c2c3c(nc4ncnn24)CCC3)CC1 | inactive |
| CCc1nc2ccccc2c(C(=O)OCC(=O)Nc2cccc(S(=O)(=O)NC3=NCCCCC3)c2)c1C | 25.1 µM (active) |
| c1nc(CCO[C@H]2CCCCO2)cc2cc3c(cc12)OCO3 | inactive |
| O=C1C=CCC(/C=C/c2ccccc2)O1 (stereo not given) | 20 µM (active) |
| CCc1ccc(-c2nc(CS(=O)CC(=O)NCc3ccco3)c(C)o2)cc1 (stereo not given) | inactive |
| CCc1ccc(NC(=O)C2CCN(S(=O)(=O)c3ccc4c(c3)CC(C)N4C(C)=O)CC2)cc1 (stereo not given) | inactive |
| O=[N+]([O-])c1ccccc1S(=O)(=O)Nc1cccc2cccnc12 | 17.8 µM (active) |
| COc1cc(/C=C2\COC/C(=C\c3cc(OC)c(OC)c(OC)c3)C2=O)cc(OC)c1OC | 1.78 µM (active) |
| Cn1c(SCC(=O)Nc2cc(Cl)cc(Cl)c2)nnc1-c1ccc2nonc2c1 | inactive |
| Cc1cc(C(=O)CN2C(=O)c3ccccc3S2(=O)=O)c(C)n1CC1CCCO1 (stereo not given) | inactive |
| O=c1c(Cc2ccccc2)c(O)nc2n1CCS2 | inactive |
| NC(Cc1ccccc1)c1csc(Nc2nccc(C(F)(F)F)n2)n1 (stereo not given) | 14.1 µM (active) |
| OC[C@@H]1CN(Cc2ccc(-c3ccccc3)cc2)C[C@H](n2cnc3c(Nc4ccccc4)ncnc32)O1 | 20 µM (active) |
| CCn1c2ccccc2c2cc(NC(=O)COC(=O)c3cccc(S(=O)(=O)NC)c3)ccc21 | inactive |
| CCCc1cc(C(=O)Nc2ccc(C(=O)c3ccc(C)cc3)cc2)n(C)n1 | inactive |
| O=C(Nc1nonc1-c1ccc(Cl)cc1)c1ccccc1 | inactive |

From PubChem BioAssay AID1745850 (National Center for Advancing Translational Sciences (NCATS), 2022)
